Measurements: the supplement of paper PMC10732440
± gives the standard deviation of the averaged measurements.

Test system: Caenorhabditis elegans N2 infected with Nematocida parisii ERTm1
Experiment: progeny production relative to DMSO uninfected control; higher = more progeny despite microsporidia infection (inhibition of infection with low host toxicity)
Settings: infection time 6 days
Method in brief: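 In 96-well plates holding K-medium, E. coli OP50 and 15,000 N. parisii spores/μL, 100 wild-type C. elegans L1 larvae per well were exposed to compound at 100 μM or 40 μM in 1% DMSO for 6 days with shaking at 21°C. Worms were then stained with Rose Bengal, scanned and counted with WorMachine, with three runs per compound and dose. Each value is progeny production as a percentage of the spore-free vehicle condition, averaged over replicates.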

| Compound | progeny production (40 µM) | progeny production (100 µM) |
| --- | --- | --- |
| O=C1NC(=S)N/C1=C\c1cc(Br)cc(Br)c1O | 6.18 ± 0.84% | 10.2 ± 8.1% |
| Cc1[nH]c2ccccc2c1CCNCc1ccc(/C=C/C(=O)NO)cc1 | 6.83 ± 2.5% | 9.79 ± 7.8% |
| OCCCCn1cnc2c(O)nc(NCc3ccc(Cl)c(Cl)c3)nc21 | 4.76 ± 1.4% | 10.6 ± 7.9% |
| O=C(CCc1ccc2c(c1)OCO2)NCc1ccc(-c2ccccc2F)cc1 | 5.04 ± 3.2% | 14 ± 6.8% |
| Nc1nc(=O)c(Br)c(-c2ccccc2)[nH]1 | 5.86 ± 5.3% | 9.38 ± 7.4% |
| Cc1cc(CCOc2c(C)cc(-c3nnn(C)n3)cc2C)on1 | 4.64 ± 1.1% | 8.74 ± 2.1% |
| C[C@@H](NC(=O)c1ccccc1-c1ccccc1)B(O)O | 3.09 ± 1.4% | 21.8 ± 15% |
| CN(C/C=C/C#CC(C)(C)C)Cc1cccc2ccccc12 | 5.74 ± 2.2% | 17.7 ± 11% |
| CN(C)CCNC(=O)c1cccc2cccnc12 | 5.46 ± 4.5% | 14.7 ± 8% |
| Oc1c(C(Nc2nc3ccccc3s2)c2ccc(OC(F)F)cc2)ccc2cccnc12 (configuration not stated) | 3.08 ± 0.27% | 9.48 ± 12% |
| CNC(=O)C1O[C@@H](n2cnc3c(NCc4cccc(I)c4)nc(Cl)nc32)[C@H](O)[C@@H]1O (some centres not stated) | 5.42 ± 1.8% | 12.6 ± 3.5% |
| CCCCc1ccc(-c2nc(C)c(C(=O)OC)s2)cc1 | 4.25 ± 0.74% | 12.2 ± 3.7% |
| CCOC(=O)/C=C/[C@H](C[C@@H]1CCNC1=O)NC(=O)[C@H](CC)n1cccc(NC(=O)c2cc(C)on2)c1=O | 4.38 ± 3.6% | 8.98 ± 7.5% |
| O=C1C=C(c2ccccc2)S(=O)(=O)c2ccccc21 | 9.24 ± 1.8% | 38 ± 9.4% |
| Cc1c[nH]c(=O)nc1NCc1ccccc1 | 7.05 ± 4.5% | 8.45 ± 2.8% |
| CC1(C)CC(NC(=O)C(=O)Nc2ccc(Cl)cc2)CC(C)(C)N1 | 2.32 ± 0.043% | 8.19 ± 5.5% |
